Measured values: PubChem BioAssay
Unmarked numbers belong to inactive results. The rule behind the calls is not given here.

Target: Pantothenate synthetase (Mycobacterium tuberculosis (strain ATCC 25618 / H37Rv)) (UniProt P9WIL5)
Assay: Recombinant Mtb pantothenate synthetase (PanC) inhibitors, coupled enzyme, confirmatory (AID 375);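 note: 0% = full reaction with vehicle and 100% = no enzyme background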
Settings: coupled enzyme assay; at 10 µM, hits give high values

Chain of Pantothenate synthetase (Mycobacterium tuberculosis (strain ATCC 25618 / H37Rv)) (P9WIL5 whole entry, looked up): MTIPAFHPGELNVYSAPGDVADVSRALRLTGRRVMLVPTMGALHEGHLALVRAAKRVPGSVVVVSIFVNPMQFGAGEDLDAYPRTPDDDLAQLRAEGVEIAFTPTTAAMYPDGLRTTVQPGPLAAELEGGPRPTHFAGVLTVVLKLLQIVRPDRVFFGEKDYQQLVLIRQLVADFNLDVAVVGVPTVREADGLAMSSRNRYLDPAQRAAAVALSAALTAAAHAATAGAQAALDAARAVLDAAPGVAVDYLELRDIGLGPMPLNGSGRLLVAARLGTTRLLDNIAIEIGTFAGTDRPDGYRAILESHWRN

Compound | inhibition [%]
CCOC(=O)c1c(-c2ccc(C)o2)csc1NC(=O)CN1CCN(CC)CC1 | 0
CCC(=O)c1cc(F)c(N2CCN(C(=O)c3ccco3)CC2)cc1C | 7
CS(=O)(=O)N(CC(=O)Nc1cccc(F)c1)Cc1ccccc1 | 0
COc1ccc(NC(=O)C2Cc3ccccc3C(=O)O2)cc1 (stereo unspecified) | 0
Cc1ccc(NC(=O)c2oc3ccc(S(=O)(=O)N4CCOCC4)cc3c2C)cc1C | 3
O=C(Nc1ccc2c(c1)OCCO2)c1cnc2n(c1=O)CCS2 | 0
